{"source": "PubChem BioAssay (NCATS)", "note": "Values without a mark were called inactive. The rule behind the calls is not given here. Potency is the fitted concentration of half-maximal effect."}
{"test_system": "HIV-1 nucleocapsid protein NCp7 (binding to TG oligonucleotide)", "test": "HIV Nucleocapsid (AID 346);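 note: potency is for inhibitors that block NC binding and lower polarization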", "conditions": "HIV-1 NC / fluorescein-TGTGTGTG probe, fluorescence polarization", "how_it_was_run": "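Fluorescence polarization readout: labelled TG4xF oligo (10 nM) with 100 nM nucleocapsid protein, high-salt (250mM NaCl) Hepes pH 7.5 buffer containing zinc and fresh reducing agents. Compounds added by pin tool; incubation 1 hr, room temperature.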", "units": {"Potency": "µM"}}
{"molecule": "CN1CC[C@@]2(CCCN(C(=O)c3cccn3C)C2)C1", "Potency": "> 20"}
{"molecule": "COc1cccc(Cn2c(=O)c(-c3cccc(F)c3)nc3cncnc32)c1", "Potency": "> 20"}
{"molecule": "CC(=O)N1CCC2(CC1)CCN(c1ccccc1)CC2", "Potency": "> 20"}
{"molecule": "O=C(c1ccco1)N1CCC2(CCCN(c3ncccn3)C2)CC1", "Potency": "> 20"}
{"molecule": "O=C(c1cccc(F)c1)N1CCC2(CC1)CN(c1ncccn1)C2", "Potency": "> 20"}
{"molecule": "Cc1cccc(CNc2ccnc(-c3cccc(NS(C)(=O)=O)c3)n2)c1", "Potency": "> 20"}
{"molecule": "COc1ncc2nc(CCc3ccccc3)c(=O)n(C)c2n1", "Potency": "> 20"}
{"molecule": "COc1cccc(Nc2ncc3nc(CCc4ccccc4)c(=O)n(C4CC4)c3n2)c1", "Potency": "> 4"}
{"molecule": "COc1ncc2nc(CCc3ccccc3)c(=O)n(-c3ccccc3)c2n1", "Potency": "> 20"}
{"molecule": "COc1cccc(-c2ccc3ncnc(N4CCNCC4)c3c2)c1", "Potency": "> 20"}
{"molecule": "COc1ccccc1-c1nc(NCCc2cnc[nH]2)c2ccccc2n1", "Potency": "> 20"}
{"molecule": "COCC(=O)N1CCC2(CCCN(Cc3cc(C(F)(F)F)cc(C(F)(F)F)c3)C2)CC1", "Potency": "> 20"}
{"molecule": "O=C(c1cc(C(F)(F)F)cc(C(F)(F)F)c1)N1CCC2(CC1)CCN(c1ncccn1)CC2", "Potency": "> 20"}
{"molecule": "Clc1ccccc1-c1cc(NCCN2CCOCC2)ncn1", "Potency": "> 20"}
{"molecule": "Cc1noc(C)c1-c1cc(NCc2cccnc2)ncn1", "Potency": "> 20"}
{"molecule": "CS(=O)(=O)Nc1cccc(-c2ccc3ncnc(NCc4cccnc4)c3c2)c1", "Potency": "> 20"}
{"molecule": "O=c1cnc2cnc(Nc3ccccc3)nc2n1CCc1ccccc1", "Potency": "> 20"}
{"molecule": "N#Cc1ccc(CN2CC[C@@]3(CCCN(C(=O)c4cnccn4)C3)C2)cc1", "Potency": "> 20"}
{"molecule": "COCC(=O)N1CCC2(CCCN(c3ncccn3)C2)CC1", "Potency": "> 20"}
{"molecule": "COc1ccccc1-c1cc(NCc2ccccc2)ncn1", "Potency": "> 20"}
{"molecule": "COc1ccc(-c2nc3cnc(Oc4cccc(Cl)c4)nc3n(CCC#N)c2=O)cc1", "Potency": "> 20"}
{"molecule": "c1ccc(-c2cccc(N3CCC4(CCNCC4)CC3)c2)cc1", "Potency": "> 20"}
{"molecule": "c1cncc(CNc2nc(-c3cccnc3)nc3ccccc23)c1", "Potency": "> 20"}
{"molecule": "COc1ccc(-c2nc3cnc(N4CCNCC4)nc3n(Cc3ccc(F)cc3)c2=O)cc1", "Potency": "> 20"}
{"molecule": "COc1ccc(Oc2ncc3nc(C)c(=O)n(CCc4ccccc4)c3n2)cc1", "Potency": "> 20"}
{"molecule": "CC(=O)N1CCC2(CCCN(Cc3nccs3)C2)CC1", "Potency": "> 20"}
{"molecule": "Cc1noc(C)c1C(=O)N1CCC[C@@]2(CCN(Cc3ccc(C#N)cc3)C2)C1", "Potency": "> 20"}
{"molecule": "CC(=O)NCCNc1ncnc2ccc(-c3ccccc3Cl)cc12", "Potency": "> 20"}
{"molecule": "O=C(c1ccncc1)N1CCC2(CC1)CCN(c1ncccn1)CC2", "Potency": "> 20"}
{"molecule": "COc1cccc(-c2nc(N(C)Cc3ccco3)c3ccccc3n2)c1", "Potency": "> 20"}
{"molecule": "COc1ncc2ncc(=O)n(C3CC3)c2n1", "Potency": "> 20"}
{"molecule": "O=C(Oc1ccccc1)N1CCC[C@@]2(CCN(c3ccccc3)C2)C1", "Potency": "> 20"}
{"molecule": "COc1ncc2nc(-c3cn(C)c4ccccc34)c(=O)n(CCC#N)c2n1", "Potency": "> 20"}
{"molecule": "Cn1cc(-c2nc3cnc(N4CCNCC4)nc3n(-c3ccccc3)c2=O)c2ccccc21", "Potency": "> 4"}
{"molecule": "Cc1cccc(CNc2cc(-c3cccc(C#N)c3)ncn2)c1", "Potency": "> 20"}
{"molecule": "CC(=O)NCCNc1ccnc(-c2ccccc2C)n1", "Potency": "> 20"}
{"molecule": "c1ccc(-c2cccc(N3CC[C@@]4(CCCNC4)C3)c2)cc1", "Potency": "> 20"}
{"molecule": "Fc1ccc(Nc2ccnc(-c3ccccc3C(F)(F)F)n2)cc1", "Potency": "> 20"}
{"molecule": "COc1ccc(C(=O)N2CCC3(CCN(Cc4ccccc4OC)CC3)CC2)cc1", "Potency": "> 20"}
{"molecule": "COc1ccc(CNc2cc(-c3ccccc3Cl)ncn2)c(OC)c1", "Potency": "> 20"}
